# Compound activity (PubChem)
# Mtb FBA inh: inhibitors of M. tuberculosis fructose-bisphosphate aldolase | purified M. tuberculosis FBA, fluorescence read-out | inhibition, % at 1 µM | actives 2.3% (n = 360,000);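 note: 0% = vehicle and 100% = reference inhibitor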
# Target sequence (P9WQA3 whole entry, looked up): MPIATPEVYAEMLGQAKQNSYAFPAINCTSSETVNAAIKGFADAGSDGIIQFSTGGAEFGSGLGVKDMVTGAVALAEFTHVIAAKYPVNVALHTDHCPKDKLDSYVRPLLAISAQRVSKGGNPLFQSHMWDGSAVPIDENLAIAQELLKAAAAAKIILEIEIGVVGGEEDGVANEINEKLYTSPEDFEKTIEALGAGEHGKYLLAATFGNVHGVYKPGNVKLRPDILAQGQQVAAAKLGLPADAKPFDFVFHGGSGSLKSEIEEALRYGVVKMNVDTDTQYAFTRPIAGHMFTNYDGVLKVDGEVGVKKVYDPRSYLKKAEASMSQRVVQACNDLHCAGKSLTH
# FadD28 FP inh: M. tuberculosis FadD28 bisubstrate binding inhibition; FadD28 bisubstrate probe binding, fluorescence polarization; inhibition, % at 12.5 µM; actives 0.22% (n = 360,000); AID 588549; in the data active = inhibition above about 8.5%, passing the limit was not always enough
# GDH-TPI counter-1: inhibits GDH-TPI coupling enzymes, artifact for Mtb FBA screen; AID 588335; GDH-TPI coupled enzyme counterscreen, NADH absorbance; inhibition, % at 4.8 µM; actives 1.2% (n = 360,000); in the data active = inhibition above about 30%;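 note: 0% = DMSO wells and 100% = wells lacking the enzyme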
# Mtb BioA inh: inhibitors of Mycobacterium tuberculosis BioA enzyme; AID 602481; purified M. tuberculosis BioA enzyme, plate reader; inhibition, % at 9.99 µM; actives 0.096% (n = 360,000); in the data active = inhibition above about 40%
# 3CLpro inhibitor: SARS-CoV 3CLpro protease inhibition | inhibition, % at 6 µM | recombinant SARS-CoV 3CLpro, quenched FRET peptide cleavage | actives 0.14% (n = 290,000) | P0C6X7 | AID 1706; in the data active = inhibition above about 12%
# Mtb FBA inh conf: Mtb FBA inhibition, confirmed; purified M. tuberculosis FBA, fluorescence read-out; shares compounds with Mtb FBA inh; actives 78% (n = 5,600); inhibition, % at 1 µM;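 note: 0% = vehicle wells and 100% = reference inhibitor wells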
# GDH-TPI counter-2: counter-screen for M. tuberculosis FBA inhibitors: GDH-TPI coupled enzyme inhibition. shares compounds with Mtb FBA inh. GDH-TPI coupled enzyme counterscreen, fluorescence. inhibition, % at 1 µM. actives 81% (n = 5,600); in the data active = inhibition above about 10%
# GDH-TPI dose: GDH-TPI dose response counter-screen for Mtb FBA; shares compounds with Mtb FBA inh; GDH-TPI coupled enzyme assay, fluorescence, artifact counterscreen; IC50, µM; actives 79% (n = 170); AID 652145; call rule not given here
# An asterisk follows results filed as active; ? = inconclusive; . = not tested or not shown; + = active, no number. Shown are actives, neighbours in structure and some others; about 3.1% of the full set was active somewhere. Cut-off read from the data, not from the text of the source, unless noted: active = inhibition above about 27%; inactive = the rest.
SMILES,Mtb FBA inh,FadD28 FP inh,GDH-TPI counter-1,Mtb BioA inh,3CLpro inhibitor,Mtb FBA inh conf,GDH-TPI counter-2,others
O=C(C[C@H]1CC[C@H](NC(=O)Nc2ccc(C(F)(F)F)cc2)[C@H](CO)O1)NCc1cc(F)cc(F)c1,.,.,.,-1,.,.,.,
C[C@H](CO)N1C[C@H](C)[C@H](CN(C)S(=O)(=O)c2cn(C)cn2)Oc2ncc(/C=C/c3ccccc3)cc2C1=O,.,.,.,0,.,.,.,
C[C@H](CO)N1C[C@H](C)[C@H](CN(C)C(=O)Cc2cccnc2)Oc2ncc(C#Cc3ccccc3F)cc2C1=O,.,.,.,-4,.,.,.,
COc1cccc(CNC(=S)Nc2ccc3c(c2)c(=O)n(C)n3Cc2ccc(F)cc2)c1,29*,-3,3,-1,.,130*,94*,
COc1ccc(N=Cc2c(O)n(C)c(=O)n(C)c2=O)cc1,1,-2,26,0,0,.,.,
Clc1ccc(CNc2cnccn2)cc1,71*,-1,7,-2,-4,125*,92*,
Cc1cccc(NC(=O)CN2C(=O)N/C(=C/c3ccc(C)s3)C2=O)c1,-2,?,21,.,-2,.,.,
Cc1cccc(-c2cc3nc(C)cc(N4CC(C)CC(C)C4)n3n2)c1 (configuration not stated),67*,-2,10,6,-1,56*,30*,
CCOC(=O)c1c(-c2ccc(OC)cc2)oc2ccc(O)cc12,4,-3,6,-1,0,.,.,
C[C@@H]1CN([C@@H](C)CO)C(=O)c2cc(-c3ccncc3)cnc2O[C@H]1CN(C)C(=O)C1CC1,.,.,.,1,.,.,.,
CCOC(=O)C(C)Oc1cc(C)cc2oc(=O)c3c(c12)CCCC3 (configuration not stated),75*,1,13,1,-8,65*,62*,
Cn1c(=O)n(Cc2ccc(F)cc2)c(=O)c2c1nc1n2CCCN1C1CCCCC1,29*,-3,1,-1,4,154*,147*,
COc1ccc(NC(=O)C2Cc3c(-c4ccc5c(c4)OCO5)ccnc3O2)cc1 (configuration not stated),46*,-3,-1,2,.,21,12*,
Cc1ccc2nc(-c3ccc(O)cc3)c(Nc3ccc4c(c3)OCCO4)n2c1,36*,-6,2,2,1,+,162*,
COc1ccc(-c2oc3cc(O)c(OC)c(O)c3c(=O)c2OC)cc1O,-3,2,22,.,.,.,.,
CCC1CCCN1Cn1cnc2c([nH]c3ccc(C)cc32)c1=O (configuration not stated),41*,-4,11,-2,-1,+,+,
O=C(c1ccccc1)c1nc2c(n1O)CCCCC2,-3,0,18,-1,-1,.,.,
COc1cccc(CNC(=O)c2ccccc2N)c1,63*,2,6,0,2,59*,54*,
FC(F)(F)c1nc2nncn2c2c1CCCCC2,35*,0,12,0,2,133*,117*,
O=C(c1ccc2c(c1)OCO2)N1CC[C@@H]2[C@@H](CO)Nc3ccc(-c4ccc(F)cc4)cc3[C@@H]21,.,.,.,10,.,.,.,
COC1=Nc2ccccc2N2CCN=C12,66*,-1,.,.,.,12,7,GDH-TPI dose=3.5*
COC(=O)c1cc(OC)c(OC)cc1NC(=O)Nc1ccc(OC)cc1,26,-1,-10,.,7,.,.,
O=C(C[C@@H]1C[C@H]2c3cc(NC(=O)C4CCC4)ccc3O[C@H]2[C@H](CO)O1)NCC(F)(F)F,.,.,.,0,.,.,.,
Cc1cc(OCC(=O)N2CCOCC2)cc2oc(=O)c3ccccc3c12,54*,-1,13,0,-8,70*,45*,
Nc1c(Cl)cc(Cl)cc1C(=O)OCC(=O)N1CCCC1,95*,-1,0,-5,0,137*,107*,
C/C(=N\NC(=O)c1cc(-c2ccc(C)s2)nc2ccccc12)c1cccnc1,62*,-7,11,-1,-2,136*,111*,
COC1C=CC(CNC(=O)c2cc3c(=O)n4cccc(C)c4nc3n2C)(OC)O1 (configuration not stated),36*,0,23,.,1,176*,109*,
